# Results: PubChem BioAssay AID435030 (The Scripps Research Institute Molecular Screening Center, 2010)
# “And” between values parts separate entries of the source, which are not always exact repeats. Identical values can stand only once. Screen size: about 330,000 compounds; about 940 (0.28%) were called active. Cut-off read from the data, not from the text of the source: active = inhibition above about 12%; inactive = the rest. The full list was thinned out, with actives kept by preference. Some compounds were tested as several samples or in several runs, with calls that do not always agree.
# Assay: reduced growth of AddAB-expressing E. coli cells – absorbance, AddAB inhibitor project, primary screen (AID 435030);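 note: 0% = vehicle wells of infected cells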
# Conditions: E. coli expressing H. pylori AddAB, at 11.9 µM, stronger effect = higher value
row,Compound,inhibition
1,Cc1cc(S(=O)(=O)c2cc3ccc(O)c(C)c3oc2=O)ccc1F,0.08% (inactive)
2,Brc1ccc(CN2CC[C@H]3C=CCc4cccc(c43)C2)cc1,4.02% (inactive)
3,Cc1ccc(S(=O)(=O)c2ccc(Cl)cc2)cc1S(=O)(=O)NC(C(=O)O)C(C)C (stereo not given),3.7% (inactive)
4,C=C1CCN([C@H](C(=O)NCc2cc(OC)c(OC)c(OC)c2)C(C)C)S(=O)(=O)c2ccccc21,0.6% (inactive)
5,COc1ccccc1NC(=S)N1CCC(NC(=O)C23CC4CC(CC(C4)C2)C3)CC1,4.75% (inactive)
6,CC(C)(C)NC(=O)COC(=O)c1cc(Cl)ccc1[N+](=O)[O-],57.9% (active)
7,CC1(C)c2[nH]c3ccccc3c2C[C@H]2C(=O)N(N)CC(=O)N21,-0.5% (inactive)
8,S=c1[nH]nc(-c2ccc(Cl)cc2)n1CC1CCCO1 (stereo not given),0.6% (inactive)
9,O=C(Cc1ncc(C(F)(F)F)cc1Cl)Nc1cccc(Br)c1,0.17% (inactive)
10,C=CC1=C(C(=O)O)N2C(=O)[C@@H](NC(=O)/C(=N/OCC(=O)O)c3csc(N)n3)[C@H]2SC1,97.5% (active)
11,CCOC(=O)c1ccc(NC(=O)Cc2cccs2)cc1,3.49% (inactive)
12,CCOc1ccc(NC(=O)CN(C)C(=O)Cc2sc(C)nc2-c2ccc(F)cc2)cc1OCC,1.75% (inactive)
13,CC(=O)NC(=S)Nc1ccc(NC(=S)NC(=O)c2ccc([N+](=O)[O-])cc2)cc1,-0.43% (inactive)
14,CCn1cc(C(=O)NCCC(=O)NCCO)c(=O)c2cc3c(cc21)OCO3,-2.55% (inactive)
15,COC(=O)C1=C(Nc2ccc(C)cc2)C=C(C)C(C(=O)OC)C1c1ccc(F)cc1 (stereo not given),1.3% (inactive)
16,CC(=O)Oc1ccccc1C(=O)Nc1ncc([N+](=O)[O-])s1,13.3% (active)
17,C=C1c2cccc(OC)c2O[C@H](C(=O)OCC)[C@@H]1CCCCCC,-0.56% (inactive)
18,COc1ccc(CNC(=O)CN(Cc2ccc(Cl)cc2)S(C)(=O)=O)cc1,3.57% (inactive)
19,O=C(CSc1ccc(-c2ccccc2)nn1)NCC1CCCO1 (stereo not given),-1.35% (inactive)
20,Cc1ccc(C(=O)N/C(=C\c2cccs2)C(=O)NCCc2ccccn2)cc1C,-1.59% (inactive)

row,Compound,inhibition
1,CC(=O)Nc1ccc(CN2CCN(Cc3ccc(F)c(F)c3)C(CCO)C2)cc1 (stereo not given),2.22% (inactive)
2,CSC(=S)N/N=C/c1c[nH]c2ccccc12,14.4% (active)
3,CSCCC(NC(=O)c1cc([N+](=O)[O-])cc([N+](=O)[O-])c1)c1nc2ccccc2[nH]1 (stereo not given),2.67% (inactive)
4,Oc1cccc(/C=N/Nc2ccc(Cl)nn2)c1O,13.3% (active)
5,CC(=O)NN1C(=O)c2ccccc2NC1c1ccccc1 (stereo not given),0.33% (inactive)
6,CN(C)[C@@H]1C(=O)C(C(N)=O)=C(O)[C@@]2(O)C(=O)C3=C(O)c4c(O)ccc(Cl)c4[C@@H](O)[C@H]3C[C@@H]12,100% (active)
7,CC1(C)CC(N2CCN(C(c3ccccc3)c3ccccc3)CC2)=CC(=[N+]2CCCCC2)C1,1.52% (inactive)
8,O=C(Nc1cccnc1Cl)c1cc(-c2ccccc2O)on1,3.57% (inactive)
9,COc1ccc(C(=O)NCC(=O)N/N=C/c2ccc([N+](=O)[O-])o2)cc1OC,9.43% (inactive)
10,CC1CCCN(C(=O)c2ccc3c(c2)C(=O)N(CCC2=CCCCC2)C3=O)C1 (stereo not given),22.9% (active)
11,CNc1ccc(SC#N)cc1,3.2% (inactive)
12,Cc1noc(NS(=O)(=O)c2ccc(NC(=O)C34CCC(CC3)C4)cc2)c1C,1.62% (inactive)
13,O=C(NNC(=O)C1CCCC1)c1ccc(F)cc1,-2.96% (inactive)
14,O=C(Nc1ccc(Br)cn1)c1ccc([N+](=O)[O-])o1,97.7% (active)
15,CCOC(=O)C1=NOC(Cn2cc(C(C)=O)c(=O)[nH]c2=O)C1 (stereo not given),3.64% (inactive)
16,CC1=C(C(=O)OCc2ccccc2)C(c2ccco2)n2ncnc2N1 (stereo not given),14.7% (active)
17,CCn1c(=O)c([N+](=O)[O-])c(NCc2ccc3c(c2)OCO3)c2ccccc21,-0.08% (inactive)
18,O=C(Cn1c(=O)sc2ccccc21)Nc1nc2c(s1)CCCC2,12.5% (active)
19,COc1ccc(CNC(=O)CN(c2ccc(OC)c(Cl)c2)S(=O)(=O)c2ccc(C)cc2)cc1,0.77% (inactive)
20,CC(=O)Nc1ccc(NC(=O)CC2CCCC2)cc1,3.59% (inactive)

row,Compound,inhibition
1,C=CCNC(=O)c1cc(-c2ccccc2O)on1,96.1% (active)
2,CC1(C)CC(=O)c2cnc3nc4ccccc4n3c2C1,-0.86% (inactive)
3,O=C(Cc1c(F)cccc1Cl)Nc1ncc([N+](=O)[O-])s1,5.83% (inactive)
4,Cc1cc(C)c2c(c1)cc(C)c1nnc(SCC(=O)Nc3cc(C)on3)n12,1.96% (inactive)
5,Cc1ncoc1C(=O)NCCC(c1ccccc1)c1ccccc1,0.08% (inactive)
6,O=C(N=C1SC2CS(=O)(=O)CC2N1c1cc(Cl)ccc1Cl)C1CC1 (stereo not given),1.12% (inactive)
7,CS(=O)(=O)N(CC(=O)Nc1ccc(Cl)c(Cl)c1)C1CCCCC1,-0.7% (inactive)
8,CC(C)(C)SCCSC1=CC(=O)CC(c2ccccc2)C1 (stereo not given),0.25% (inactive)
9,COC(=O)C1=C(C)N(C)C(=O)NC1c1ccc([N+](=O)[O-])o1 (stereo not given),3.34% (inactive)
10,O=C(COC(=O)c1ccc([N+](=O)[O-])o1)NC12CC3CC(CC(C3)C1)C2,2.74% (inactive)
11,CO/N=C(\C(=O)N[C@@H]1C(=O)N2C(C(=O)O)=C(COC(C)=O)CS[C@H]12)c1csc(N)n1 (stereo in doubt),98.8% (active) and 99.7% (active) and -0.42% (inactive)
12,C[C@H]1[C@H]2c3nc4ccccc4n3C[C@H]1ON2C1CCCCC1,3.89% (inactive)
13,Cc1nnc(NC2=NCCCCC2)o1,0.25% (inactive)
14,O=C(CC(O)(C(F)(F)F)C(F)(F)F)Nc1ccc(Cl)c(Cl)c1,18.6% (active)
15,COc1ccc(CNC(=O)C[C@H]2C[C@H](C(=O)N3CCOCC3)[C@@]3(C)c4[nH]c5cc(CCC(=O)N(C)C)ccc5c4CCN3C2=O)cc1OC,-1.37% (inactive)
16,Cc1ccc(O)c(NC(=O)c2cc(-c3ccco3)on2)c1,2.66% (inactive)
17,O=C(CCc1ccc(S(=O)(=O)N2CCOCC2)cc1)OCC(=O)c1ccc(Br)cc1,3.02% (inactive)
18,CCOC(=O)c1sc(/N=C/C2=C(O)CC(C)(C)CC2=O)c(C(=O)OCC)c1C,-0.77% (inactive)
19,C=CC(=O)OCCOCCOCCOCCOC(=O)C=C,-0.85% (inactive)
20,COc1ccc(C(=O)c2c(C)c(CCC#N)n3ccccc23)c(OC)c1,4.64% (inactive)
